L3MBTL1 block: L3MBTL1 (human) inhibition. actives 0.66% (n = 230,000). AlphaScreen L3MBTL1–H3K9me1 peptide binding. Q9Y468. Potency, µM (doses to about 57.1 µM), without a hit: at the highest dose activity, negative = inhibition, most hits filed as inhibitors. AID 485360; further: potency means the concentration at half of the fitted maximal effect; on the % scale 0 is the no-effect control and ±100 the full control effect; nearly all actives have a fitted effect of over 60% in size
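AlphaScreen proximity signal between nickel-chelate acceptor and streptavidin donor beads (final 10 ug/mL) reports binding of 50 nM L3MBTL1 to 75 nM biotin-H3 K9me1 peptide; complex incubated with compounds 30 min at room temperature; cefsulodin titration as control.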
PI5P4K alpha inh: inhibitors of human PI5P4K alpha | AID 652105 | actives 1.2% (n = 330,000) | PI5P4Kalpha enzyme, ADP-Glo luminescence, 60 min; hits give low values | P48426 | max response, %; active means max response of -50% or lower; inconclusive means between -30% and -50%; inactive means -30% or higher; further: value at the top dose of about 77 µM; on the % scale 0 is the no-effect control and ±100 the full control effect
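Enzyme plus substrate dispensed, test compounds pinned in, then ATP (5 microM final) added. After 60 min at RT, ADP-Glo reagent 1 for 45 min and reagent 2 for 30 min preceded luminescence imaging.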
BAZ2B inh: BAZ2B (human) inhibition. Q9UIF8. AlphaScreen BAZ2B-H3K14Ac peptide displacement. Potency, µM (series often up to 114 µM), without a hit: at the highest dose activity change, negative = inhibition, hits mostly inhibitors. actives 4.4% (n = 360,000). AID 504333; further: potency means the concentration at half of the fitted maximal effect; on the % scale 0 is the no-effect control and ±100 the full control effect; nearly all actives have a fitted effect of over 60% in size
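In this displacement format the biotinylated H3(5-23) peptide acetylated at Lys14 serves as ligand at 50 nM, with BAZ2B at 50 nM in PBS pH 7.4 containing 0.01% Tween-20. Donor and acceptor beads are 10 ug/mL final.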
KDM4E inh: blocks human JMJD2E demethylase activity. B2RXH2. JMJD2E catalytic domain, FDH-coupled NADH fluorescence (FDH is formaldehyde dehydrogenase). Potency, µM (series often up to 57.1 µM), inactives show top-dose activity change, negative = inhibition, most hits filed as inhibitors. actives 1.6% (n = 230,000); active means well fitted inhibition curve with a large enough effect, not every such curve was filed as active; inconclusive means small, poorly fitted or top-dose-only effect, or another doubt; inactive means no such curve, though single readings can be large or run the other way;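 further: potency means the concentration at half of the fitted maximal effect; 0% = wells with enzyme and -100% = buffer wells without enzyme; nearly all actives have a fitted effect of over 50% in size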
HP1b binding inh: blocks HP1-beta chromodomain binding to methylated histone tails | actives 0.56% (n = 390,000) | Potency, µM (titrated, usually from 114 µM), inactives show at the top dose activity change, negative = inhibition, usual class: inhibitors | P83916 | AlphaScreen HP1-beta / biotin-H3K9me3 peptide binding; further: potency means the concentration at half of the fitted maximal effect; nearly all actives have a fitted effect of over 70% in size
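AlphaScreen: HP1-beta (50 nM) preformed 30 min with biotin-H3(1-18)K9me3 peptide (50 nM) in PBS pH 7.4, 0.01% Tween-20. Compound added for 30 min at RT, then streptavidin donor/nickel chelate acceptor beads (10 ug/mL) for 30 min.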
JMJD2A Tudor inh: inhibitors of human JMJD2A Tudor domain; O75164; AlphaScreen JMJD2A-Tudor / H3K4me3 peptide binding; Potency, µM (series often up to 114 µM), for the others: at the top dose activity change, negative = inhibition, most hits filed as inhibitors; actives 4.4% (n = 390,000); AID 504339; further: potency means the concentration at half of the fitted maximal effect; on the % scale 0 is the no-effect control and ±100 the full control effect; nearly all actives have a fitted effect of over 50% in size
Target sequence (O75164 whole entry, looked up, the tested form may be a part): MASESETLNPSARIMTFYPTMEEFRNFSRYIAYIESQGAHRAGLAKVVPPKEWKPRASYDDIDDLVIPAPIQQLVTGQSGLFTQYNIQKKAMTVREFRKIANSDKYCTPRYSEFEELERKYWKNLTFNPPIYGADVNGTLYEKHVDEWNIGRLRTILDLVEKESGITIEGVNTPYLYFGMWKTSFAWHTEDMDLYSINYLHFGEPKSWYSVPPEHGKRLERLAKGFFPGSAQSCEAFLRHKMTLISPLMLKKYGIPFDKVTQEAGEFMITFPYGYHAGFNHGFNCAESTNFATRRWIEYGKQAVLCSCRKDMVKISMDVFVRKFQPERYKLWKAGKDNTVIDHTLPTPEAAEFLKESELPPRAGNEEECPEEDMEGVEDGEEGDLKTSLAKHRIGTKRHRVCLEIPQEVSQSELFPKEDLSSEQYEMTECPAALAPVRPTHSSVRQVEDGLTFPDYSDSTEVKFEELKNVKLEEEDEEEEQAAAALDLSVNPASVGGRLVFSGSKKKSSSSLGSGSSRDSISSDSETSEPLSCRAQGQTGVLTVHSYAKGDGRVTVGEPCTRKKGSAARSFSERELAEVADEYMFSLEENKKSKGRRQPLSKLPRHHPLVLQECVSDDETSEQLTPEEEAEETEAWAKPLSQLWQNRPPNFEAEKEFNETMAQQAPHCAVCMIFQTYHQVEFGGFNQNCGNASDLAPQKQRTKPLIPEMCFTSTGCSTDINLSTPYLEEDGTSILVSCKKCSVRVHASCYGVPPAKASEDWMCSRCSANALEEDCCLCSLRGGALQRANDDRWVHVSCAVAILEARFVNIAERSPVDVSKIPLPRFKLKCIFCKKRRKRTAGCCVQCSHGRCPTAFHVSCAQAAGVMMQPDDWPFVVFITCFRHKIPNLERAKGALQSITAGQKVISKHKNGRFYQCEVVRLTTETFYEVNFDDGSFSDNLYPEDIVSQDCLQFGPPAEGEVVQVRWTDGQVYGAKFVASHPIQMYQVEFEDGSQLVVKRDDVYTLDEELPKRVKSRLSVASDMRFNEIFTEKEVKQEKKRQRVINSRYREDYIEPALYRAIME
* hit, by the source's call; ? = inconclusive; / = no result given; [ ] = another dose, or the depositor's remark. This is a sample that favours compounds with a hit; in the whole collection about 5.7% have one here. Unless noted, the call rests on the fitted dose curve; in most records, active means well fitted inhibition curve with a large enough effect; inconclusive means small, poorly fitted or top-dose-only effect; inactive means no such curve, though single readings can be large or run the other way.

SMILES	L3MBTL1 block	PI5P4K alpha inh	BAZ2B inh	KDM4E inh	HP1b binding inh	JMJD2A Tudor inh
CCCCc1n[nH]c(=S)n1Cc1ccc(Cl)cc1	/	1.0	-12.4%	-16.6%	18.8%	?
Cc1ccc(C2=NN3C(C2)c2ccccc2OC32C(=O)Nc3ccccc32)cc1 (configuration not stated)	-11.2%	-53.0*	?	?	4.3%	?
Cn1cccc1CC(=O)N/N=C\c1c2ccccc2cc2ccccc12	-1.0%	/	-9.6%	-25.6%	-11.8%	?
COc1ccc(N(CC(=O)Nc2ccccc2OC)S(=O)(=O)c2ccc(OC)c(OC)c2)cc1	-3.9%	0.9	-29.1%	/	10.6%	-23.6%
CC(C)Nc1cccc(S(=O)(=O)N2CCCN(S(=O)(=O)c3ccc4c(c3)OCCO4)CC2)c1	/	/	/	/	/	-30.5%
Cc1n[nH]c(=S)n(/N=C/c2cccs2)c1=O	9.4%	-8.9	-2.4%	3.9%	22.2%	25.1µM*
Cc1ccc(NS(=O)(=O)c2ccc(OCC(=O)NCC3CCCO3)cc2)cc1 (configuration not stated)	0.7%	-25.6	5.1%	0.8%	-4.8%	50.1µM*
COc1cc(/C=N/NC(=O)c2sc(N)c(C#N)c2C)cc(Br)c1O	-0.3%	-73.3*	-7.1%	?	28.1%	-9.5%
CCc1nnc(N2C(=N)SCC2=O)s1	-1.6%	-4.1	79.4µM*	-15.0%	-2.4%	28.2µM*
CCc1ccc(Nc2nnc(SCC(=O)Nc3sccc3C(N)=O)s2)cc1	-8.3%	-25.9	?	?	0.0%	-33.1%
CCCn1c(=O)c2ccccc2n2c(SCC(=O)c3ccc(F)cc3)nnc12	/	/	11.6%	6.1%	/	/
CN(C)c1cccc(N=C2C=C(N3CCOCC3)CC(C)(C)C2)c1	-6.0%	-3.3	-2.9%	-7.3%	-11.4%	50.1µM*
Clc1ccc(CNc2nc(CN3CCOCC3)nc3scc(-c4ccccc4)c23)cc1	-19.1%	18.8	50.1µM*	1.1%	-20.9%	?
Cc1nc(SCC(=O)NCc2ccco2)c2c3c(sc2n1)CCCC3	-21.5%	-15.5	-39.0%	0.9%	-0.1%	-20.0%
COc1cc(C)c(NC(c2ccccc2)c2ccccc2)cc1OC	-22.6%	-0.3	39.8µM*	-5.1%	?	44.7µM*
CCOc1ccccc1NC(=O)c1cc2c(Cl)nc3ccccc3c2s1	/	/	-0.7%	/	17.4%	-19.9%
COc1ccc(Nc2ncnc3c2cnn3Cc2ccccc2)cc1	4.6%	/	79.4µM*	-2.0%	2.5%	89.1µM*
CCOC1CCCC(n2cnc3c(=S)nc[nH]c32)O1 (configuration not stated)	/	-5.0	/	/	?	17.8µM*
O=C(/C=C/c1cc2ccccc2o1)c1ccccc1O	-9.7%	34.3	8.91µM*	-2.4%	?	20µM*
CCOc1ccc(-c2cn3c(n2)sc2cc(C(=O)NCCCN4CCCCCC4)ccc23)cc1	/	/	16.1%	/	58.0%	-6.6%
CN1CCCC(C)(C(=O)Nc2ccc3scnc3c2)C1 (configuration not stated)	/	-2.8	/	/	/	/
O=c1c(-c2ccc([N+](=O)[O-])cc2)coc2c(O)c(O)ccc12	/	-7.4	39.8µM*	14.1µM*	2.1%	-35.9%
CCNc1nc(NCC)nc(OCCOC(C)=O)n1	?	7.0	36.1%	-7.5%	18.4%	-15.2%
COc1ccccc1C(=O)NCC(c1ccco1)N1CCc2ccccc21 (configuration not stated)	-9.9%	-7.3	50.1µM*	/	4.6%	?
Cn1c(-c2ccccc2)cnc1NCc1ccccc1O	/	/	50.1µM*	/	?	28.2µM*
SMILES	L3MBTL1 block	PI5P4K alpha inh	BAZ2B inh	KDM4E inh	HP1b binding inh	JMJD2A Tudor inh
COc1cc(/C=C2\SC(c3ccc(C)cc3)=NC2=O)cc(OC)c1OC	-3.0%	/	-7.7%	-8.2%	?	56.2µM*
CC(=O)N1c2ccc(S(=O)(=O)N3CCCCCC3)cc2CC1C(=O)NC(C)C (configuration not stated)	/	/	-10.3%	/	26.6%	2.3%
CCOc1ccc(Nc2ncnc3c2cnn3Cc2ccccc2)cc1	-0.2%	/	?	-15.5%	8.5%	-17.2%
COCCCNC(=O)C1CCCN(S(=O)(=O)c2ccc3c(c2)oc(=O)n3C)C1 (configuration not stated)	/	/	-3.3%	/	21.2%	-13.9%
CCc1ccc(/C=C2/SC(=S)N(CCCC(=O)Nc3ccccc3C(=O)O)C2=O)cc1	/	-26.7	-27.0%	/	-8.3%	50.1µM*
O=C(/C=C/c1ccccc1Cl)c1ccc(O)cc1	-8.3%	-53.6*	-22.5%	6.5%	-37.5%	-17.6%
COc1cccc2sc(NNC(=O)COc3ccccc3)nc12	?	-1.2	-9.3%	21.2%	34.2%	-19.4%
NS(=O)(=O)c1ccc(-c2ccc(/C=C3\C(=O)Nc4ccccc43)o2)cc1	2.6%	/	-37.8%	/	/	/
O=C(CN(C(=O)CCC(=O)Nc1ccccn1)c1ccc2c(c1)OCO2)NCc1ccc(F)cc1	/	-15.7	-25.8%	/	19.9%	0.0%
COc1ccc(CNc2ncc(-c3ccc(F)cc3)n2C)c2ccccc12	-13.1%	-1.5	50.1µM*	/	?	20µM*
CCc1ccc(N2C(=O)CSC23C(=O)N(Cc2cccc(OC)c2)c2ccccc23)cc1 (configuration not stated)	/	/	-24.6%	/	7.0%	-23.8%
CCS(=O)(=O)N1CC(=O)N(c2cc(C)ccc2C)C(C)(C(=O)NC2CCCCC2)C1 (configuration not stated)	/	/	4.0%	/	28.5%	0.0%
COc1ccc(Br)cc1C(=O)Nc1ccc(N2CCCC2)cc1	-15.0%	-4.0	22.4µM*	/	?	?
CCOC(=O)CCC(=O)Nc1nnc2n1CCS2	/	/	?	/	-7.1%[57 µM]	39.8µM*
O=S(=O)(c1ccc(F)cc1)N1CCC(N2CCCC2)CC1	?	6.4	?	?	?	20µM*
COc1ccc(CC(=O)NNc2ncnc3c2cnn3C)cc1	7.2%	4.3	79.4µM*	0.9%	26.1%	-21.6%
S=C(NCCCc1cnc[nH]1)NCCCN(Cc1ccc(Cl)cc1)c1ccc(Br)cn1	/	/	/	/	/	50.1µM*
Clc1ccc(OCCn2ccnc2)cc1Cl	10.2%	2.3	50.1µM*	/	?	5.62µM*
COCCn1cnnc1SCC(=O)Nc1sc2c(c1C#N)CCC2	-11.1%	-22.1	-4.2%	/	10.2%	-21.3%

Screening data as filed in PubChem.
